{
  "source": "the supplement of paper PMC12350171",
  "note": "Where a name gives a salt, the structure may show the parent alone. Values without a mark were called inactive.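 How the source made its calls: active = AUC significantly below DMSO controls by Student t-fit with adjusted P under 0.01; inactive = not significantly reduced.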",
  "data": [
    {"test_system": "Haemophilus parainfluenzae", "experiment": "growth AUC normalised to DMSO control (fraction of control); higher = less growth inhibition, active = hit call of the paper", "settings": "20 µM", "how_it_was_run": "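After two anaerobic passages, pathogens were added at a starting OD578 of 0.01 to pre-reduced mGAM plates holding compound at 20 μM with 1% DMSO; hemin and NAD were supplemented for Haemophilus parainfluenzae. Sealed with breathable membranes, plates were read at OD578 hourly for 24 h, in three biological replicates. The trapezoidal rule, applied up to the exponential-to-stationary transition, gave the growth-curve AUC, which was normalised to DMSO controls on the same plate.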", "values": [
      {"smiles": "C=CCOc1ccccc1OCC(O)CNC(C)C", "note": "(centres undefined) [Oxprenolol hydrochloride]", "growth AUC normalised to DMSO control": 0.958},
      {"smiles": "CN[C@@H]1[C@H](O)[C@H](NC)[C@H]2O[C@@]3(O)C(=O)C[C@@H](C)O[C@H]3O[C@@H]2[C@H]1O", "note": "[Spectinomycin dihydrochloride]", "growth AUC normalised to DMSO control": "0.117 (active)"},
      {"smiles": "COc1c(N2C[C@@H]3CCCN[C@@H]3C2)c(F)cc2c(=O)c(C(=O)O)cn(C3CC3)c12", "note": "[Moxifloxacin]", "growth AUC normalised to DMSO control": "0.0254 (active)"},
      {"smiles": "C/C=C(/C(=C/C)c1ccc(O)cc1)c1ccc(O)cc1", "note": "[Dienestrol]", "growth AUC normalised to DMSO control": 0.999},
      {"smiles": "COc1ccc(/C=C/C(=O)Nc2ccccc2C(=O)O)cc1OC", "note": "[Tranilast]", "growth AUC normalised to DMSO control": 1.01},
      {"smiles": "COc1ccc(-c2cc(=S)ss2)cc1", "note": "[Anethole-trithione]", "growth AUC normalised to DMSO control": 1.05},
      {"smiles": "Nc1ccn([C@H]2CC[C@@H](CO)O2)c(=O)n1", "note": "[Zalcitabine]", "growth AUC normalised to DMSO control": 1.06},
      {"smiles": "Cc1cc(=O)oc2cc(O)ccc12", "note": "[Hymecromone]", "growth AUC normalised to DMSO control": 1},
      {"smiles": "CCCCC1(COC(=O)CCC(=O)O)C(=O)N(c2ccccc2)N(c2ccccc2)C1=O", "note": "[Suxibuzone]", "growth AUC normalised to DMSO control": 0.995},
      {"smiles": "CS(=O)(=O)c1ccc(C2=C(c3ccccc3)C(=O)OC2)cc1", "note": "[Rofecoxib]", "growth AUC normalised to DMSO control": 0.964},
      {"smiles": "Clc1ccccc1CN1CCc2sccc2C1", "note": "[Ticlopidine hydrochloride]", "growth AUC normalised to DMSO control": 0.972},
      {"smiles": "Cc1[nH]c(=O)c(C#N)cc1-c1ccncc1", "note": "[Milrinone]", "growth AUC normalised to DMSO control": 0.987},
      {"smiles": "Cc1cc(CC(=O)O)n(C)c1C(=O)c1ccc(Cl)cc1", "note": "[Zomepirac sodium salt]", "growth AUC normalised to DMSO control": 0.993},
      {"smiles": "CCOC(=O)OC(C)OC(=O)[C@@H]1N2C(=O)[C@@H](NC(=O)[C@H](N)c3ccccc3)[C@H]2SC1(C)C", "note": "(some centres undefined) [Bacampicillin hydrochloride]", "growth AUC normalised to DMSO control": "0.0618 (active)"},
      {"smiles": "CN(C)CC/C=C1/c2ccccc2COc2ccc(CC(=O)O)cc21", "note": "[Olopatadine hydrochloride]", "growth AUC normalised to DMSO control": 0.881},
      {"smiles": "Cc1c(N(C)CS(=O)(=O)O)c(=O)n(-c2ccccc2)n1C", "note": "[Dipyrone sodium salt]", "growth AUC normalised to DMSO control": 1.02},
      {"smiles": "CC(=O)/N=c1/sc(S(N)(=O)=O)nn1C", "note": "[Methazolamide]", "growth AUC normalised to DMSO control": 1},
      {"smiles": "CN1CCN(CCCN2c3ccccc3Sc3ccc(C(F)(F)F)cc32)CC1", "note": "[Trifluoperazine dihydrochloride]", "growth AUC normalised to DMSO control": 0.927},
      {"smiles": "O=C(O)COCCN1CCN(C(c2ccccc2)c2ccc(Cl)cc2)CC1", "note": "(centres undefined) [Cetirizine dihydrochloride]", "growth AUC normalised to DMSO control": 0.943},
      {"smiles": "COc1cc(C(=O)OCCCN2CCCN(CCCOC(=O)c3cc(OC)c(OC)c(OC)c3)CC2)cc(OC)c1OC", "note": "[Dilazep dihydrochloride]", "growth AUC normalised to DMSO control": 0.97},
      {"smiles": "O=C1CCc2cc(OCCCCc3nnnn3C3CCCCC3)ccc2N1", "note": "[Cilostazol]", "growth AUC normalised to DMSO control": 1.26},
      {"smiles": "COc1ccc(CC(C)NCC(O)c2ccc(O)c(NC=O)c2)cc1", "note": "(centres undefined) [Formoterol fumarate]", "growth AUC normalised to DMSO control": 1.09},
      {"smiles": "O=c1[nH]cc(F)c(=O)[nH]1", "note": "[5-fluorouracil]", "growth AUC normalised to DMSO control": "0.654 (active)"},
      {"smiles": "COc1cc(NC(C)CCCN)c2ncccc2c1", "note": "(centres undefined) [Primaquine diphosphate]", "growth AUC normalised to DMSO control": 1.08},
      {"smiles": "N=C(N=C(N)N)N1CCOCC1", "note": "[Moroxidine hydrochloride]", "growth AUC normalised to DMSO control": 1},
      {"smiles": "C[C@]12CC[C@@H]3c4ccc(O)cc4CC[C@H]3[C@@H]1C[C@@H](O)[C@@H]2O", "note": "[Estriol]", "growth AUC normalised to DMSO control": 1.02},
      {"smiles": "CN[C@@H]1[C@H](O[C@H]2[C@H](O[C@H]3[C@H](O)[C@@H](O)[C@H](NC(=N)N)[C@@H](O)[C@@H]3NC(=N)N)O[C@@H](C)[C@]2(O)CO)O[C@@H](CO)[C@H](O)[C@H]1O", "note": "[Dihydrostreptomycin sulfate]", "growth AUC normalised to DMSO control": "0.0409 (active)"},
      {"smiles": "NC(=O)NC1NC(=O)NC1=O", "note": "(centres undefined) [Allantoin]", "growth AUC normalised to DMSO control": 0.974},
      {"smiles": "CCCN[C@H]1CCc2nc(N)sc2C1", "note": "[Pramipexole dihydrochloride]", "growth AUC normalised to DMSO control": 0.985},
      {"smiles": "CCc1cccc(CC)c1NC(=O)CN(CC(=O)O)CC(=O)O", "note": "[Etifenin]", "growth AUC normalised to DMSO control": 1.01},
      {"smiles": "CN(C)CCOc1ccc(/C(=C(/CCCl)c2ccccc2)c2ccccc2)cc1", "note": "[Toremifene]", "growth AUC normalised to DMSO control": 0.997},
      {"smiles": "COc1cc([S+](C)[O-])ccc1-c1nc2cccnc2[nH]1", "note": "(centres undefined) [Sulmazole]", "growth AUC normalised to DMSO control": 1},
      {"smiles": "N[C@@H]1CONC1=O", "note": "[D-cycloserine]", "growth AUC normalised to DMSO control": 1.04},
      {"smiles": "CN(C)/N=N/c1[nH]cnc1C(N)=O", "note": "[Dacarbazine]", "growth AUC normalised to DMSO control": 0.999},
      {"smiles": "C[C@@H](O[C@H]1OCCN(Cc2n[nH]c(=O)[nH]2)[C@H]1c1ccc(F)cc1)c1cc(C(F)(F)F)cc(C(F)(F)F)c1", "note": "[Aprepitant]", "growth AUC normalised to DMSO control": 0.941},
      {"smiles": "CN(C)CCN(Cc1cccs1)c1ccccn1", "note": "[Methapyrilene hydrochloride]", "growth AUC normalised to DMSO control": 0.983},
      {"smiles": "CC(=O)Oc1cc(C(C)C)c(OCCN(C)C)cc1C", "note": "[Moxisylyte hydrochoride]", "growth AUC normalised to DMSO control": 0.995},
      {"smiles": "CC[N+](C)(CC)CCOC(=O)C1c2ccccc2Oc2ccccc21", "note": "[Methantheline bromide]", "growth AUC normalised to DMSO control": 1.04},
      {"smiles": "CCCCCCCN(CC)CCCC(O)c1ccc(NS(C)(=O)=O)cc1", "note": "(centres undefined) [Ibutilide fumarate]", "growth AUC normalised to DMSO control": 0.938}
    ]}
  ]
}
